Inconclusive results are not listed. Active and inactive are the calls of the source. Calls come from the whole dose curve; as a rule, active = well fitted inhibition curve with a large enough effect; inconclusive = small, poorly fitted or top-dose-only effect; inactive = flat fitted curve, though single readings scatter.
Test: P-glycoprotein substrates identified in KB-8-5-11 adenocarcinoma cell line, qHTS therapeutic library screen (AID 1346987); note: nearly all actives have a fitted effect of over 65% in size
Conditions: KB-8-5-11 (P-gp overexpressing) viability, CellTiter-Glo, 72 h; series mostly up to 44.5 µM; activity change, negative = cytotoxicity: at the top concentration
From the text: The ATP-binding cassette transporters P-glycoprotein (P-gp) is known to limit brain penetration of many chemotherapy drugs. […] As such, we developed a high-throughput screen (HTS) to identify substrates of P-gp from a series of chemical libraries including the National Center for Advancing Translational Sciences Pharmaceutical Collection NPC, 2,816 compounds), testing a total of 10,804 compounds, most of which have known mechanisms of action. We used the CellTiter-Glo viability assay to test library compounds against the parental KB-3-1 human cervical adenocarcinoma cell line and the colchicine-selected sub-line KB-8-5-11 that over-expresses P-gp. KB-8-5-11 cells were also tested in the presence of a P-gp inhibitor (tariquidar) to assess reversability of transporter-mediated resistance. Of the tested compounds, a total of 90 P-gp substrates were identified including 55 newly identified P-gp substrates. Substrates were confirmed using an orthogonal killing assay against HEK-293 cells transfected with P-gp. As exemplars, we confirmed that […] (cyclin-dependent kinase inhibitor); AT9283, (Janus kinase 2/3 inhibitor); ispinesib (kinesin spindle protein inhibitor); gedatolisib (PKI-587, phosphoinositide 3-kinase/mammalian target of rampamycin inhibitor); GSK-690693 (AKT inhibitor); and KW-2478 (heat shock protein 90 inhibitor) were substrates , and direct ATPase stimulation was assessed. ABCG2 was also found to confer high levels of resistance to AT9283, GSK-690693 and gedatolisib, while ispinesib, AT7519 and KW-2478 were weaker substrates.
The HeLa derivative cell line, KB-3-1, and its colchicine-selected, P-gp-overexpressing subline, KB-8-5-11 were maintained in DMEM with 10% FCS and Pen/Strep with glutamine at 37 degree C in 5% CO2. For KB-8-5-11 cells, colchicine was added to the medium at a concentration of 100 ng/mL. HEK-293 cells transfected with empty vector (pcDNA) or vector containing human ABCB1 (MDR-19) or ABCG2 (R-5) have been described previously (Robey, Lin, Qiu, Chan & Bates, 2011) and were maintained in EMEM supplemented with 10% FCS, Pen/Strep and glutamine with 2 mg/ml G418 to select for the expression of the transporter. Cultures were confirmed to be free of mycoplasma infection using the MycoAlert Mycoplasma Detection Kit (Lonza, Walkersville, MD). For the screen, assay medium was identical to culture medium except for KB-8-5-11 where colchicine was excluded from the medium.
All cell lines were plated into 1536-well plates at 500 cells/well in 5 uL media. Compounds were then pinned in dose-response using a 1536-head pin tool (Kalypsis, San Diego, CA) and plates were incubated at 37 degree C in 5% CO2 for an additional 72 h. CellTiter-Glo reagent (Promega) was dispensed into the wells, incubated for 5 min and luminescence was read on a ViewLux instrument (Perkin-Elmer). Cytotoxic compounds were defined as those that yielded a curve class of -1.1, -1.2, -2.1, -2.2, -2.3, or -2.4, a maximum response of >50% and an AC50 of < 10 uM. Cherry-picked hits from screening analysis were tested with both the KB pair of cell lines, and the pcDNA (empty vector control) and MDR-19 (P-gp overexpressing) pair were tested, in the absence and presence of tariquidar.
% is set by controls: 0 for no effect and ±100 for the full control effect.

Row | Compound | activity change, negative = cytotoxicity | outcome
1 | O=C(OC(C(F)(F)F)C(F)(F)F)N1CCN(Cc2cccc(Oc3ccccc3)c2)CC1 | -8.78% (inactive) | –
2 | COc1cc(/C=C/C(=O)O[C@H]2[C@H](O)[C@@H](CO)O[C@@]2(CO)O[C@H]2O[C@H](CO)[C@@H](O)[C@H](O)[C@H]2O)cc(OC)c1O | – | inactive [at 17.3 µM]
3 | CC1(CO)CC(O)C2(C)CCC3(C)C(=CCC4C5(C=O)CCC(OC6OC(C(=O)O)C(O)C(O)C6OC6OC(C(=O)O)C(O)C(O)C6O)C(C)(C)C5CCC43C)C2C1 (stereo not given) | – | inactive [at 9.29 µM]
4 | C#CCCCn1cc(-c2cccc3c2N[C@@H](C)CC(=O)N3)cn1 | -25.3% (inactive) | –
5 | O=C(O)CCc1cccc(O)c1O[C@@H]1O[C@H](CO)[C@@H](O)[C@H](O)[C@H]1O | – | inactive
6 | OC[C@@]1(O)CO[C@H](OC[C@H]2O[C@@H](OC(CCCCc3ccc(O)cc3)CCc3ccc(O)cc3)[C@H](O)[C@@H](O)[C@@H]2O)[C@@H]1O (stereo not given in full) | – | inactive [at 17.3 µM]
7 | CC1(C)CC(NC(=O)C(=O)Nc2ccc(Cl)cc2)CC(C)(C)N1 | 4.78% (inactive) | –
8 | C/C=C(\C)C(=O)OC[C@H]1O[C@H](O[C@H]2O[C@H](CO)[C@@H](O)[C@H](O)[C@H]2O[C@@H]2O[C@H](CO)[C@@H](O)[C@H](O)[C@H]2O)[C@H](O[C@@H]2O[C@H](CO)[C@@H](O)[C@H](O)[C@H]2O)[C@@H](O)[C@@H]1O | 4.34% [at 17.3 µM] (inactive) | –
9 | O=C(/C=C/c1ccc(O)cc1)OC[C@@]1(O)C=C[C@@H]2C(C(=O)O)=CO[C@@H](O[C@@H]3O[C@H](CO)[C@@H](O)[C@H](O)[C@H]3O)[C@@H]21 | – | inactive [at 17.3 µM]
10 | COc1ccccc1CN[C@H]1CCCN[C@H]1c1ccccc1 | -9.07% (inactive) | –
11 | CC1=C2CC(=O)C(C)CC/C=C(\C)CC2OC1=O (stereo not given) | – | inactive
12 | C=CC(C)(CC/C=C(\C)C(=O)OC[C@H]1O[C@@H](OC(C)(C=C)CC/C=C(\C)C(=O)O[C@H]2[C@H](O)[C@@H](O)[C@H](OC(C)(C=C)CC/C=C(\C)C(=O)O)O[C@@H]2CO)[C@H](O)[C@@H](O)[C@@H]1O)O[C@@H]1O[C@H](CO)[C@@H](O)[C@H](O)[C@H]1O (stereo not given in full) | – | inactive [at 9.29 µM]
13 | CC(C)(CC(=O)N1CCCC1)NCC(=O)N1C[C@@H](F)C[C@H]1C#N | – | inactive
14 | CN1CCN(C2=Nc3ccccc3Nc3ccc(O)cc32)CC1 | – | inactive
15 | CC(=O)OC1(C)CC(O)C2(O)C=COC(OC3OC(CO)C(O)C(O)C3O)C12 (stereo not given) | – | inactive [at 17.3 µM]
16 | O=C(OCC1=CC(Cl)C(O)C(OC(=O)c2ccccc2)C1O)c1ccccc1 (stereo not given) | – | inactive [at 17.3 µM]
17 | CC[C@@H](Nc1c(Nc2cccc(C(=O)N(C)C)c2O)c(=O)c1=O)c1ccc(C)o1 | – | inactive
18 | CC1(C)CC=C(c2cnc3ccccc3c2)c2cc(C(=O)Nc3ccc(C(=O)O)cc3)ccc21 | – | inactive
19 | COc1cc(/C=C/C(=O)OC[C@H]2O[C@@H](OC3OC=C(C(=O)O)C4C(O)CC(C)(O)C34)[C@H](O)[C@@H](O)[C@@H]2O)cc(OC)c1O (stereo not given in full) | – | inactive [at 17.3 µM]
20 | COc1cc(C2Oc3c(OC)cc(/C=C/C(=O)OC4CC(O)(C(=O)O)CC(O)C4O)cc3C2CO)ccc1O (stereo not given) | – | inactive [at 17.3 µM]

Row | Compound | activity change, negative = cytotoxicity | outcome
21 | COc1cc(/C=C/C(=O)O[C@H]2C[C@@H]3C(C(=O)O)=CO[C@@H](O[C@@H]4O[C@H](CO)[C@@H](O)[C@H](O)[C@H]4O)[C@@H]3[C@H]2C)ccc1O | – | inactive [at 17.3 µM]
22 | CC(C)=C1CC2C(CCC2(C)O)C(C)(O)CC1=O (stereo not given) | 2.73% (inactive) | –
23 | C/C=C1\[C@H](O[C@@H]2O[C@H](CO)[C@@H](O)[C@H](O)[C@H]2O)OC=C(C(=O)OCCc2ccc(O)cc2)[C@H]1CC(=O)OCCc1ccc(O)cc1 | -6.12% [at 17.3 µM] (inactive) | –
24 | COc1ccc(C2COc3cc(O)ccc3C2)c(O)c1OC (stereo not given) | 5.83% (inactive) | –
25 | CC1(C)CC[C@]2(C(=O)O[C@@H]3O[C@H](CO)[C@@H](O)[C@H](O)[C@H]3O)CC[C@]3(C)C(=CCC4[C@@]5(C)C[C@@H](O)[C@H](O)[C@@](C)(CO)C5[C@H](O)C[C@]43C)C2[C@@H]1O (stereo not given in full) | – | inactive [at 17.3 µM]
26 | OC[C@H]1O[C@@H](Oc2cc(O)cc(-c3cc4ccc(O[C@@H]5O[C@H](CO)[C@@H](O)[C@H](O)[C@H]5O)cc4o3)c2)[C@H](O)[C@@H](O)[C@@H]1O | – | inactive [at 17.3 µM]
27 | COc1ccc(CC(NC(C)=O)C(=O)O)cc1 (stereo not given) | – | inactive
28 | CCOC(=O)C(CCc1ccccc1)NC1CCCN2CCCC(C(=O)O)N2C1=O (stereo not given) | – | inactive
29 | CC1(C)CC[C@]2(C(=O)O[C@@H]3O[C@H](CO)[C@@H](O)[C@H](O)[C@H]3O)CC[C@]3(C)C(=CCC4[C@@]5(C)CC[C@H](O[C@H]6O[C@H](CO)[C@@H](O)[C@H](O[C@@H]7O[C@H](CO)[C@@H](O)[C@H](O)[C@H]7O)[C@H]6O)C(C)(C)C5CC[C@]43C)[C@@H]2C1 (stereo not given in full) | 4.26% [at 9.29 µM] (inactive) | –
30 | CCC(CC)CC1(C(=O)Nc2ccccc2SC(=O)C(C)C)CCCCC1 | -8.02% (inactive) | –
31 | COc1c2cc(c(O[C@@H]3O[C@H](CO)[C@@H](O)[C@H](O)[C@H]3O)c1OC)CCCCC(O)CCc1ccc(O)c-2c1 (stereo not given in full) | 4.33% [at 17.3 µM] (inactive) | –
32 | C=C1CCC2[C@](C)(CCC[C@]2(C)C(=O)O)[C@H]1CC/C(C)=C/C(=O)OC (stereo not given in full) | 5.1% (inactive) | –
33 | C=C1CCC2(C(=O)OC3OC(CO)C(O)C(O)C3O)CCC3(C)C(=CCC4C5(C)CCC(OC6OC(CO)C(OC7OC(C)C(O)C(O)C7O)C(OC7OCC(O)C(O)C7O)C6O)C(C)(C)C5CCC43C)C2C1 (stereo not given) | – | inactive [at 9.29 µM]
34 | C=C(C)[C@H]1CC[C@]2(C(=O)O)CC[C@]3(C)C(CCC4[C@@]5(C)CCC(=O)C(C)(C)C5CC[C@]43C)C12 (stereo not given in full) | -27.5% [at 17.3 µM] (inactive) | –
35 | C[C@@H]1C(=O)O[C@H]2[C@H]1CC[C@@]1(C)C(=O)C=C[C@@](C)(O)[C@H]21 | 6.32% (inactive) | –
36 | Cc1ccc(-c2c(-c3nn(C)c4ncnc(N5CC[C@H](N6CCCCC6)C5)c34)cnn2C)cc1 | 0.644% (inactive) | –
37 | C=C1CCC2(OC1)OC1CC3C4CC=C5CC(O)CC(O[C@@H]6OC[C@H](OC(=O)C(O)C(C)CC)[C@H](O)[C@H]6O[C@@H]6O[C@@H](C)[C@H](O)[C@@H](O)[C@H]6O)C5(C)C4CCC3(C)C1C2C (stereo not given in full) | – | inactive [at 9.29 µM]
38 | O=C1OC(c2ccc(O)cc2)C(O)=C1Cc1ccccc1 (stereo not given) | – | inactive
39 | On1ncc(C2CCNCC2)c1-c1cccc(-c2ccccc2)c1 | – | inactive
40 | C/C(=C\CCC(C)CCO)C(=O)OC[C@H]1O[C@@H](O[C@@H]2OC=C(C(=O)O)[C@H]3CC[C@](C)(O)[C@@H]23)C(O)[C@@H](O)C1O (stereo not given in full) | – | inactive [at 17.3 µM]
